These results are taken from ChEMBL document CHEMBL4513216, “Probing the Open Global Health Chemical Diversity Library for Multistage-Active Starting Points for Next-Generation Antimalarials” (ACS Infect Dis, 2020).

The whole screen tested about 69,000 compounds, of which about 8,600 (12%) showed an effect of 50% or more. The sample holds strong results, similar compounds and a random draw of the others, so the mix is not that of the screen.

The assay has as its system Plasmodium berghei. Kind of assay: Screen against P. berghei liver stage (PbLuc), transformed with Luciferase, at 10uM. The class given is functional, HepG2. The note with it: tested at 10 uM.
For `CC(C)NC(=O)[C@@H]1CCO[C@@H]2CCN(c3ncccn3)C[C@@H]21`, the INHIBITION was 2.41%. For the molecule `CN1CCN(Cc2nnc(C3CCN(S(C)(=O)=O)CC3)n2C)CC1`, the INHIBITION turned out to be -14.3%. As to `CNc1nccnc1C1CN(Cc2ccc3[nH]ccc3c2)CCO1` (stereo unspecified), the INHIBITION was 21.1%. As to `CN(C(=O)c1ccc(S(=O)(=O)NC(C)(C)C)cc1)C1(C#N)CCC1`, the INHIBITION is listed as 50.4%.

As for `CN(C)Cc1nc2c(o1)CN(S(=O)(=O)c1cccs1)C2`, the INHIBITION amounted to 34%. In the case of `Cc1ccc(C(=O)NCCCNc2ccc(C(F)(F)F)cn2)cc1`, the INHIBITION worked out at 51.85%.

In the case of `O[C@@H]1CN(Cc2cccc(F)c2)CC[C@H]1NCc1ccccn1`, the INHIBITION is given as 43.05%. Turning to `Cc1ccc(S(=O)(=O)NC(=O)CCc2cscn2)cc1Cl`, the INHIBITION came to 3.46%. `O=C(NCCc1c[nH]c2ccccc12)C1CCC(Cn2cnnn2)CC1` (stereo unspecified): the INHIBITION is on record as -65.9%. Regarding `Cn1c(C2CC2)nc2c1CCN(Cc1nc3ccccc3s1)C2`, the INHIBITION is listed as 43.5%. `OC1(CN2CCCC2)CCCN(Cc2cnc(-c3ccco3)nc2)C1` (stereo unspecified): the INHIBITION is 61%.

As for `O=C1COC2(CCN(c3ncccn3)CC2)CN1c1ccsc1`, the INHIBITION is reported as 26.5%. As to `Cc1cccc(N(CCC(N)=O)C(=O)c2ccnc(C)n2)c1`, the INHIBITION is 50.5%. As for `c1ccc(CN2CCCC(c3nccnc3-n3ccnc3)C2)cc1` (stereo unspecified), the figure is 33.5%; as for `Cc1c(CN2CCCC(O)C2)[nH]c2ccc(F)cc12` (stereo unspecified), 16.5%; as for `CCc1ncc2c(n1)CN(Cc1cccc(OCC(N)=O)c1)CC2`, 0.914%. With `O=C(c1ccco1)N1CC[C@@H](N2CCOCC2)[C@@H]1Cc1ccncc1`, the INHIBITION was 24.1%. Regarding `COc1cc(Cl)cc(CN2CCCC(N3CCOCC3)C2)c1OC` (stereo unspecified), the INHIBITION was 15.7%. On to `Cn1ncc2c1CN(Cc1ccc(F)cc1)CC2COCC1CC1` (stereo unspecified), for which the INHIBITION was 8.67%. Consider `CC(C)c1noc(C2CCN(S(=O)(=O)c3cccs3)CC2)n1`, for which the INHIBITION is 17.5%. As to `COc1cccc2c(=O)n(C3CCNCC3)cnc12`, the INHIBITION is reported as 57.3%.

In the case of `Cn1cccc1C(=O)N[C@@H]1CN(Cc2ccsc2)[C@@H]2COC[C@@H]21`, the INHIBITION was found to be -37.4%.

Take `Cc1ccc2c(c1)CN(C(=O)c1ccncc1)C(CN(C)C)CO2` (stereo unspecified): the INHIBITION is reported as -23.8%. `CC(NC(=O)CCn1cccn1)c1ccc(-n2ccnn2)cc1` (stereo unspecified): the INHIBITION is 10%. As for `CC(NC(=O)CCS(=O)(=O)C1CCCC1)c1nc(-c2ccccc2)c[nH]1` (stereo unspecified), the figure is 4.81%; as for `Cn1cc(CN2CC[C@@H]3[C@@H](CO[C@H]3CNC(=O)c3ccco3)C2)cn1`, -16.9%; as for `N#Cc1cccnc1OC1CCN(S(=O)(=O)c2ccc(Br)cc2)CC1`, 50.4%. As for `Cc1cc(C2CCCN(Cc3nnc(Cc4ccccc4)o3)C2)n[nH]1` (stereo unspecified), the figure is 17%; as for `O=c1[nH]c2cn(-c3ccc(Cl)cc3)c(=O)n2[nH]1`, -20.6%. As for `CS(=O)(=O)NC(=O)c1ccn(-c2cccc(Br)c2)n1`, the INHIBITION is 16.3%. `O=S(=O)(C1CC1)N1CCc2ncnc(N3CCCC3)c2CC1`: the INHIBITION is given as -17.7%.
